The source of these data is the supplement of paper PMC3545927.

This is one part of the list. The true hit rate is not given.

This assay addresses furin, P09958. Description: furin cleavage Z-score vs untreated control; higher = more cleavage, active = 3.5 or more, inactive = 1 or less, 8 variable residues between constant flanks. In short, it runs like this:
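Peptides 8 residues long, fused to a cDNA oligonucleotide, were fixed to magnetic beads by the N-terminus and exposed to purified furin. The 0.01 ml reactions contained 50 mM HEPES pH 7.5 with CaCl2 and NaCl at 1:10 enzyme:substrate and ran 7.5, 15 or 30 min. For the cleavage Z-score, log counts of sequenced released DNA were compared with furin-free reactions, lowess-adjusted and scaled by median absolute deviation.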

furin, P09958, sequence (P09958 whole entry, the tested form may be a part): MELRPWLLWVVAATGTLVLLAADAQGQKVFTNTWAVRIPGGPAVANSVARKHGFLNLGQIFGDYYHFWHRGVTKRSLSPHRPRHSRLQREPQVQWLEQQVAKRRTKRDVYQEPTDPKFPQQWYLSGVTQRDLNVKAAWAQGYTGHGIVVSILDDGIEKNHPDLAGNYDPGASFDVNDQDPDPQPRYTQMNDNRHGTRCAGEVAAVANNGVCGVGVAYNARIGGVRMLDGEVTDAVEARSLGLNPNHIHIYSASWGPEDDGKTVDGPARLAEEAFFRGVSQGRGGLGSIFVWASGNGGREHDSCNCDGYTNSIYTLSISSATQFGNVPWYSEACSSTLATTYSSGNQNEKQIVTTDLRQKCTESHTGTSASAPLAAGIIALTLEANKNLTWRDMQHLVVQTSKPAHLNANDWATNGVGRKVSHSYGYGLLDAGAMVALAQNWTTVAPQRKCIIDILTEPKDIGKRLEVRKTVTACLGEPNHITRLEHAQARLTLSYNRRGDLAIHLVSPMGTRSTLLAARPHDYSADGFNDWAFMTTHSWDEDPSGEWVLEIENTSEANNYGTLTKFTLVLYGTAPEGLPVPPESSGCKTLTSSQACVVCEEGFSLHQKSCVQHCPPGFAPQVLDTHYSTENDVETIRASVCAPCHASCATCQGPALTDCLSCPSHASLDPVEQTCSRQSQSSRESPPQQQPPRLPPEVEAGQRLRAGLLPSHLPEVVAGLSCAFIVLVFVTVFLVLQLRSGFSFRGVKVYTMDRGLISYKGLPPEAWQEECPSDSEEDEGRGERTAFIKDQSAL

B1: FS-566 (peptide)
chain: CASTVRSLRSAGNASASA
As for B1, the “furin cleavage Z-score” value runs as follows: (7.5 min) 2.72; (15 min) 4.24 (active); (30 min) 4.81 (active).

B2: FS-1345 (peptide)
chain: CAIKKRSLRSAGNASASA
Consider B2, for which the “furin cleavage Z-score” value reads like this: (7.5 min) 6.68 (active); (15 min) 5.55 (active); (30 min) 5.16 (active).

B3: HC2577 (peptide)
chain: CASTPCSAHSAGNASASA
Turning to B3, the “furin cleavage Z-score” value was -0.571 (inactive) (7.5 min), 0.484 (inactive) (15 min) and 1.4 (30 min).

B4: FS-2074 (peptide)
chain: CARRRKSASDAGNASASA
For B4, the “furin cleavage Z-score” value is -0.354 (inactive) (7.5 min), -0.175 (inactive) (15 min) and 0.845 (inactive) (30 min).

B5: HC2404 (peptide)
chain: CAEVPCHRPIAGNASASA
Regarding B5, the “furin cleavage Z-score” value (7.5 min) was 0.502 (inactive), the “furin cleavage Z-score” value (15 min) was -0.467 (inactive) and the “furin cleavage Z-score” value (30 min) was determined as 1.19.

B6: HC2062 (peptide)
chain: CAVVCCSQSYAGNASASA
Regarding B6, the “furin cleavage Z-score” value reads like this: (7.5 min) 1.31; (15 min) 2.95; (30 min) 0.942 (inactive).

B7: FS-957 (peptide)
chain: CARTHRSKRSAGNASASA
Consider B7, for which the “furin cleavage Z-score” value is, setting by setting: (7.5 min) 11.6 (active); (15 min) 11.5 (active); (30 min) 8.26 (active).

B8: FS-1031 (peptide)
chain: CALSHRSKRSAGNASASA
Take B8: the “furin cleavage Z-score” value (7.5 min) was 12.7 (active), the “furin cleavage Z-score” value (15 min) is 12.6 (active) and the “furin cleavage Z-score” value (30 min) was 11.4 (active).

B9: FS-1866 (peptide)
chain: CARRRRDLGGAGNASASA
On to B9, for which the “furin cleavage Z-score” value is 3.6 (active) (7.5 min), 2.23 (15 min) and 1.75 (30 min).

B10: FS-2025 (peptide)
chain: CARHRRILQAAGNASASA
Regarding B10, the “furin cleavage Z-score” value reads like this: (7.5 min) -0.809 (inactive); (15 min) 0.0867 (inactive); (30 min) -0.324 (inactive).

B11: FS-2785 (peptide)
chain: CARRRRDTHFAGNASASA
Take B11: the “furin cleavage Z-score” value (7.5 min) was 8.52 (active), the “furin cleavage Z-score” value (15 min) is 11.4 (active) and the “furin cleavage Z-score” value (30 min) was 10.2 (active).

B12: FS-1838 (peptide)
chain: CARRRRDHHMAGNASASA
With B12, the “furin cleavage Z-score” value was 7.82 (active) (7.5 min), 8.82 (active) (15 min) and 7.36 (active) (30 min).

B13: HC732 (peptide)
chain: CARRRGDSRGAGNASASA
For the sequence B13, the “furin cleavage Z-score” value (7.5 min) was -0.828 (inactive), the “furin cleavage Z-score” value (15 min) was -0.656 (inactive) and the “furin cleavage Z-score” value (30 min) was -0.847 (inactive).

B14: FS-2075 (peptide)
chain: CARRRRDLQAAGNASASA
For B14, the “furin cleavage Z-score” value by setting is: (7.5 min) 8.41 (active); (15 min) 10.5 (active); (30 min) 8.73 (active).

B15: FS-3065 (peptide)
chain: CARRRRRPGGAGNASASA
With B15, the “furin cleavage Z-score” value is, setting by setting: (7.5 min) -0.191 (inactive); (15 min) -1.18 (inactive); (30 min) -0.53 (inactive).

B16: FS-2073 (peptide)
chain: CARRRKDDYAAGNASASA
As to B16, the “furin cleavage Z-score” value is, setting by setting: (7.5 min) 0.651 (inactive); (15 min) 0.661 (inactive); (30 min) -1.05 (inactive).

B17: HC2055 (peptide)
chain: CAVVCCSHSYAGNASASA
As to B17, the “furin cleavage Z-score” value is, setting by setting: (7.5 min) 1.14; (15 min) -0.432 (inactive); (30 min) 0.703 (inactive).

B18: HC1676 (peptide)
chain: CAGEECSQHLAGNASASA
With B18, the “furin cleavage Z-score” value runs as follows: (7.5 min) 0.0385 (inactive); (15 min) 1.42; (30 min) -0.903 (inactive).

B19: FS-2517 (peptide)
chain: CARRRRDLGSAGNASASA
For the sequence B19, the “furin cleavage Z-score” value was 10.6 (active) (7.5 min), 10 (active) (15 min) and 9.26 (active) (30 min).

B20: HC977 (peptide)
chain: CANEITLTHPAGNASASA
With B20, the “furin cleavage Z-score” value is -0.433 (inactive) (7.5 min), 0.337 (inactive) (15 min) and 0.088 (inactive) (30 min).

B21: HC1573 (peptide)
chain: CAVNSWLGNIAGNASASA
As for B21, the “furin cleavage Z-score” value by setting is: (7.5 min) 1.52; (15 min) 0.0684 (inactive); (30 min) -1.01 (inactive).

B22: HC432 (peptide)
chain: CARPPLGNWFAGNASASA
Turning to B22, the “furin cleavage Z-score” value is 1.77 (7.5 min), 0.979 (inactive) (15 min) and -0.0677 (inactive) (30 min).

B23: FS-1982 (peptide)
chain: CADPKRTIGQAGNASASA
As to B23, the “furin cleavage Z-score” value (7.5 min) is 0.168 (inactive), the “furin cleavage Z-score” value (15 min) was -0.891 (inactive) and the “furin cleavage Z-score” value (30 min) is -1.67 (inactive).

B24: FS-2959 (peptide)
chain: CARKERRKHKAGNASASA
With B24, the “furin cleavage Z-score” value was -0.0944 (inactive) (7.5 min), -0.106 (inactive) (15 min) and 0.503 (inactive) (30 min).

B25: FS-1238 (peptide)
chain: CANKKRKARWAGNASASA
B25: the “furin cleavage Z-score” value runs as follows: (7.5 min) 6.93 (active); (15 min) 7.47 (active); (30 min) 9.18 (active).

B26: FS-213 (peptide)
chain: CAAKERLKRKAGNASASA
Regarding B26, the “furin cleavage Z-score” value runs as follows: (7.5 min) 9.07 (active); (15 min) 9.78 (active); (30 min) 9.62 (active).

B27: FS-2478 (peptide)
chain: CAKRKRWTGQAGNASASA
For B27, the “furin cleavage Z-score” value was 1 (7.5 min), 4.62 (active) (15 min) and 4.37 (active) (30 min).

B28: FS-2625 (peptide)
chain: CAWEKRSRGQAGNASASA
Take B28: the “furin cleavage Z-score” value runs as follows: (7.5 min) -0.652 (inactive); (15 min) -0.795 (inactive); (30 min) -0.906 (inactive).

B29: FS-484 (peptide)
chain: CAQWARYARWAGNASASA
For B29, the “furin cleavage Z-score” value (7.5 min) was -0.0806 (inactive), the “furin cleavage Z-score” value (15 min) was 1.37 and the “furin cleavage Z-score” value (30 min) was 2.8.

B30: WN4 (peptide)
chain: CANKKRGGTAAGNASASA
For the sequence B30, the “furin cleavage Z-score” value is, setting by setting: (7.5 min) -1.48 (inactive); (15 min) -0.337 (inactive); (30 min) -0.0754 (inactive).

B31: FS-827 (peptide)
chain: CALSKRKKRKAGNASASA
Turning to B31, the “furin cleavage Z-score” value was 8.35 (active) (7.5 min), 9.52 (active) (15 min) and 8.96 (active) (30 min).

B32: HC1880 (peptide)
chain: CATTCCSGSWAGNASASA
Turning to B32, the “furin cleavage Z-score” value (7.5 min) was -0.863 (inactive), the “furin cleavage Z-score” value (15 min) was -1.92 (inactive) and the “furin cleavage Z-score” value (30 min) was -0.734 (inactive).

B33: HC2322 (peptide)
chain: CAQVPCHRPSAGNASASA
In the case of B33, the “furin cleavage Z-score” value (7.5 min) was 0.276 (inactive), the “furin cleavage Z-score” value (15 min) turned out to be 1.25 and the “furin cleavage Z-score” value (30 min) amounted to 1.48.

B34: FS-1218 (peptide)
chain: CAKKKRRKRKAGNASASA
Turning to B34, the “furin cleavage Z-score” value (7.5 min) is 5.44 (active), the “furin cleavage Z-score” value (15 min) is 7 (active) and the “furin cleavage Z-score” value (30 min) was 6.09 (active).

B35: FS-1222 (peptide)
chain: CAKNMRRKRKAGNASASA
Take B35: the “furin cleavage Z-score” value is 9.63 (active) (7.5 min), 9.29 (active) (15 min) and 7.84 (active) (30 min).

B36: FS-2122 (peptide)
chain: CAKKKRVVPKAGNASASA
Consider B36, for which the “furin cleavage Z-score” value is -1.74 (inactive) (7.5 min), -0.376 (inactive) (15 min) and -0.937 (inactive) (30 min).

B37: FS-1223 (peptide)
chain: CAKRKRSKRKAGNASASA
For B37, the “furin cleavage Z-score” value runs as follows: (7.5 min) 10.8 (active); (15 min) 10.5 (active); (30 min) 8.25 (active).

B38: FS-245 (peptide)
chain: CAGRSHSKRKAGNASASA
Take B38: the “furin cleavage Z-score” value runs as follows: (7.5 min) 1.44; (15 min) 0.295 (inactive); (30 min) 1.58.

B39: FS-2866 (peptide)
chain: CAKKKRKFSKAGNASASA
On to B39, for which the “furin cleavage Z-score” value was -0.0204 (inactive) (7.5 min), -0.905 (inactive) (15 min) and -0.0235 (inactive) (30 min).

B40: FS-673 (peptide)
chain: CAKKKRKKRKAGNASASA
Regarding B40, the “furin cleavage Z-score” value by setting is: (7.5 min) 4.92 (active); (15 min) 5.01 (active); (30 min) 5.6 (active).

B41: FS-2541 (peptide)
chain: CAKKKRAACKAGNASASA
Consider B41, for which the “furin cleavage Z-score” value is 0.497 (inactive) (7.5 min), -0.617 (inactive) (15 min) and 1.88 (30 min).

B42: HC631 (peptide)
chain: CALGALTGTYAGNASASA
For the sequence B42, the “furin cleavage Z-score” value is -0.145 (inactive) (7.5 min), 0.814 (inactive) (15 min) and 0.51 (inactive) (30 min).

B43: HC1451 (peptide)
chain: CAVFPDLGVRAGNASASA
In the case of B43, the “furin cleavage Z-score” value was -2.35 (inactive) (7.5 min), -0.19 (inactive) (15 min) and 0.302 (inactive) (30 min).
